In PubChem BioAssay:
Results filed as inconclusive are left out. Activity calls are given as the source filed them.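 The calls were made as follows, unless noted: active = normalized viability below 100% at a tested concentration; inactive = the rest.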

Key:
[1] = growth inhibition of DIPG glioma cells, dose response, cell-based, SU-DIPG-XVII, MIPE5.0, CellTiter-Glo, qHTS (AID 1347060; cut-off not given, nearly all actives have AC50 up to about 26 µM;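 as to AC50: cells exposed to compound for 48 hours before viability readout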); conditions: SU-DIPG-XVII viability, CellTiter-Glo ATP luminescence
[2] = growth inhibition of DIPG glioma cells, dose response, cell-based, JHH-DIPG-1, MIPE4.0, CellTiter-Glo, qHTS (AID 1347062; cut-off not given, nearly all actives have AC50 up to about 27 µM;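 also: cells exposed to compound for two days before readout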); conditions: JHH-DIPG-1 viability, CellTiter-Glo ATP luminescence
[3] = growth inhibition of DIPG glioma cells, dose response, cell-based, SU-DIPG-IV, MIPE4.0, CellTiter-Glo, qHTS (AID 1347063; cut-off not given, nearly all actives have AC50 up to about 30 µM;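 also: compound exposure lasted 48 hours before the viability readout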); conditions: SU-DIPG-IV viability, CellTiter-Glo ATP luminescence
[4] = growth inhibition of DIPG glioma cells, dose response, cell-based, SU-DIPG-XIII, MIPE5.0, CellTiter-Glo, qHTS (AID 1347064; cut-off not given, nearly all actives have AC50 up to about 23 µM;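 as to AC50: cells exposed to compound for 48 hours before the viability read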); conditions: SU-DIPG-XIII viability, CellTiter-Glo ATP luminescence
[5] = viability loss in pontine glioma line – cell-based, SU-DIPG-XXV, MIPE5.0, CellTiter-Glo, qHTS, dose response (AID 1347065; cut-off not given, nearly all actives have AC50 up to about 26 µM;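 also: cells exposed to compound for 48 hours before ATP readout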); conditions: CellTiter-Glo ATP luminescence
[6] = SU-DIPG-VI glioma cell viability, MIPE4.0 library, CellTiter-Glo luminescence, qHTS (AID 1347066; cut-off not given, nearly all actives have AC50 up to about 30 µM;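 also: cells exposed to compound for 48 hours before readout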); conditions: CellTiter-Glo ATP luminescence
[7] = JHH-DIPG-1 glioma cell viability, MIPE5.0 library, CellTiter-Glo luminescence, qHTS (AID 1347067; cut-off not given, nearly all actives have AC50 up to about 26 µM;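 also: cells exposed to compound for 48 hours before readout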); conditions: JHH-DIPG-1 glioma viability, CellTiter-Glo ATP luminescence
[8] = SU-DIPG-XXV glioma cell viability, MIPE5.0 library, qHTS (AID 1347068; cut-off not given, nearly all actives have IC50 up to about 30 µM;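 as to IC50: cells exposed to compound for 48 hours before viability readout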)
[9] = sensitizers of A549 cells to miR-34 induction, primary screen, imaging, A549 dox-inducible miR-34, nuclei and caspase counts (AID 1347080;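 active = compounds whose cell count with miR-34 switched on is under 0.7 times the count with it off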); conditions: A549 miR-34 inducible, Hoechst nuclei count, 48 h
[10] = survival rescue of mitochondrial mutant cells in low glucose, primary screen, MELAS cybrids, Rieske KO mouse fibroblasts, CellTiter-Glo (AID 1508586;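 active = mean z-score across replicates of 1.96 or higher in either the MELAS or the Rieske mutant cell line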;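 also: z relative to plate mean and SD of compound and empty wells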)
[11] = growth inhibition of DIPG glioma cells, dose response, cell-based, SU-DIPG-XIII, MIPE4.0, CellTiter-Glo, qHTS (AID 1347061; cut-off not given, nearly all actives have AC50 up to about 37 µM;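 also: cells exposed to compound for 48 hours before readout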); conditions: SU-DIPG-XIII viability, CellTiter-Glo ATP luminescence
[12] = ovarian cancer cell viability with rucaparib, profiling panel, oncology-focused library, rucaparib conditional (AID 1508598); conditions: patient-derived ovarian cancer cells, CellTiter-Glo viability, 144 h, stronger effect = lower value
[13] = modifiers of HSF1 nuclear foci, imaging, Selleck Cancer Library (AID 1347162; in the data active = plate-normalised HSF1 focus index below about 0.46); conditions: human cells, at 10 µM; SSMD: measured here: HSF1 foci SSMD mean; cell count: measured here: cell number; plate-normalised HSF1 focus index: stronger effect = lower value
[14] = stronger effect = lower value, cell number ratio, induced over uninduced
[15] = measured here: relative caspase fold change +Dox/-Dox
[16] = measured here: total cells with miR-34 induction, stronger effect = lower value
[17] = measured here: total cells without miR-34 induction
[18] = MELAS cybrid survival, CellTiter-Glo 48 h, stronger effect = higher value
[19] = Rieske KO mouse fibroblast survival, CellTiter-Glo 72 h
[20] = at 0.000305 µM, OCI-C5x cells, with rucaparib 10 µM, 100% = cells with rucaparib alone
[21] = at 0.000305 µM, OCI-C5x cells, without rucaparib
[22] = at 0.000305 µM, OCI-P5x cells, with rucaparib 20 µM, 100% = cells with rucaparib alone
[23] = at 0.000305 µM, OCI-P5x cells, without rucaparib
[24] = at 0.00122 µM, OCI-C5x cells, with rucaparib 10 µM, 100% = cells with rucaparib alone
[25] = at 0.00122 µM, OCI-C5x cells, without rucaparib
[26] = at 0.00122 µM, OCI-P5x cells, with rucaparib 20 µM, 100% = cells with rucaparib alone
[27] = at 0.00122 µM, OCI-P5x cells, without rucaparib
[28] = at 0.00488 µM, OCI-C5x cells, with rucaparib 10 µM, 100% = cells with rucaparib alone
[29] = at 0.00488 µM, OCI-C5x cells, without rucaparib
[30] = at 0.00488 µM, OCI-P5x cells, with rucaparib 20 µM, 100% = cells with rucaparib alone
[31] = at 0.00488 µM, OCI-P5x cells, without rucaparib
[32] = at 0.0195 µM, OCI-C5x cells, with rucaparib 10 µM, 100% = cells with rucaparib alone

CNC(=O)c1ccc(N2C(=S)N(c3cnc(C#N)c(C(F)(F)F)c3)C(=O)C23CCC3)cc1F
9240: cell count [9, 16]
0.701: fold change [9, 15]
inactive: outcome [1] | outcome [4] | outcome [5] | outcome [7] | outcome [8] | fold change [9, 14] 0.909 | z-score [10, 18] -0.228
10200: cell count [9, 17]
active: AC50 [2] 935 nM | AC50 [3] 1320 nM | AC50 [6] 18700 nM
0.855: z-score [10, 19]

CCN(CC)CCNC(=O)c1ccc2nc(-c3ccccc3)c(-c3ccc(CN4CCC(n5c(=O)[nH]c6ccccc65)CC4)cc3)nc2c1
active: AC50 [1] 11800 nM | AC50 [2] 8330 nM | AC50 [3] 4690 nM | AC50 [4] 14800 nM | AC50 [5] 10500 nM | AC50 [6] 3320 nM | AC50 [7] 10500 nM | IC50 [8] 7420 nM

Cc1c(NC(=O)OC[C@@H]2COCCN2)cn2ncnc(Nc3ccc4c(cnn4Cc4cccc(F)c4)c3)c12
inactive: outcome [11] | viability [12, 20] 137% | viability [12, 21] 137% | viability [12, 22] 115% | viability [12, 23] 112% | viability [12, 24] 131% | viability [12, 25] 144% | viability [12, 26] 114% | viability [12, 27] 111% | viability [12, 28] 117% | viability [12, 29] 132% | viability [12, 30] 109% | viability [12, 32] 119% | viability ([12]; at 0.0195 µM, OCI-C5x cells, without rucaparib) 133% | viability ([12]; at 0.0195 µM, OCI-P5x cells, with rucaparib 20 µM, 100% = cells with rucaparib alone) 109% | viability ([12]; at 0.0781 µM, OCI-C5x cells, with rucaparib 10 µM, 100% = cells with rucaparib alone) 116% | viability ([12]; at 0.0781 µM, OCI-C5x cells, without rucaparib) 139% | viability ([12]; at 0.0781 µM, OCI-P5x cells, with rucaparib 20 µM, 100% = cells with rucaparib alone) 111% | viability ([12]; at 0.313 µM, OCI-C5x cells, with rucaparib 10 µM, 100% = cells with rucaparib alone) 121% | viability ([12]; at 0.313 µM, OCI-C5x cells, without rucaparib) 133% | viability ([12]; at 0.313 µM, OCI-P5x cells, with rucaparib 20 µM, 100% = cells with rucaparib alone) 103% | viability ([12]; at 1.25 µM, OCI-C5x cells, with rucaparib 10 µM, 100% = cells with rucaparib alone) 121% | viability ([12]; at 1.25 µM, OCI-C5x cells, without rucaparib) 140% | viability ([12]; at 5 µM, OCI-C5x cells, without rucaparib) 144%
active: AC50 [1] 23500 nM | viability [12, 31] 96.9% | viability ([12]; at 0.0195 µM, OCI-P5x cells, without rucaparib) 98.1% | viability ([12]; at 0.0781 µM, OCI-P5x cells, without rucaparib) 98% | viability ([12]; at 0.313 µM, OCI-P5x cells, without rucaparib) 96.4% | viability ([12]; at 1.25 µM, OCI-P5x cells, with rucaparib 20 µM, 100% = cells with rucaparib alone) 96.9% | viability ([12]; at 1.25 µM, OCI-P5x cells, without rucaparib) 92.8% | viability ([12]; at 5 µM, OCI-C5x cells, with rucaparib 10 µM, 100% = cells with rucaparib alone) 89.2% | viability ([12]; at 5 µM, OCI-P5x cells, with rucaparib 20 µM, 100% = cells with rucaparib alone) 92.1% | viability ([12]; at 5 µM, OCI-P5x cells, without rucaparib) 96.9%

O=C(Cc1ccc(-c2ccc(OCCN3CCOCC3)cc2)cn1)NCc1ccccc1
0.488: fold change [9, 15]
-0.489: z-score [10, 19]
6240: cell count [13]
1260: cell count [9, 17]
active: AC50 [1] 118 nM | AC50 [2] 59 nM | AC50 [3] 11.8 nM | AC50 [4] 661 nM | AC50 [5] 118 nM | AC50 [6] 1050 nM | AC50 [7] 132 nM | IC50 [8] 525 nM | viability [12, 31] 96.7%
inactive: fold change [9, 14] 1.21 | plate-normalised HSF1 focus index [13] 1.14 | z-score [10, 18] 1.14 | viability [12, 20] 106% | viability [12, 21] 114% | viability [12, 22] 109% | viability [12, 23] 106% | viability [12, 24] 111% | viability [12, 25] 124% | viability [12, 26] 108% | viability [12, 27] 108% | viability [12, 28] 112% | viability [12, 29] 109% | viability [12, 30] 105% | viability [12, 32] 101%
2.71: SSMD [13]
1530: cell count [9, 16]
